Most compounds without a hit are left out; they make up all but 8.7% or so of the library.
Pf growth 96h – P. falciparum growth inhibition at 96 hour, primary screen for plastid delayed-death inhibitors; AID 504834; Potency, µM (doses to about 28.7 µM), for inactives: at the highest dose activity change, negative = inhibition, most hits filed as inhibitors; P. falciparum luciferase reporter growth, 96 h; 320,000 compounds, 6.9% hits
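Plates of compound plus infected erythrocytes (2% hematocrit, 0.05% parasitemia final) incubate 96 hours, 37 C, 5% CO2. Detection reagent added; reduced luminescence from the parasites' luciferase reporter flags inhibition.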
AMA1 RON2 block – disrupts binding of P. falciparum AMA1 to RON2; AlphaScreen AMA1-biotinylated RON2 peptide binding; Potency, µM (top dose mostly 58.2 µM), for inactives: top-dose activity change, negative = inhibition, most hits filed as inhibitors; 360,000 compounds, 0.2% hits;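 also: 0% = vehicle wells and -100% = peptide control; nearly all actives have a fitted effect of over 45% in size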
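AMA1 (3D7) with his tag at 25 nM final met compounds first, then biotinylated RON2 peptide at 25 nM; detection used donor plus acceptor beads, 10 µg/mL apiece, read by AlphaScreen after 30 min at room temperature.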
Vaccinia mCherry – vaccinia inhibition (mCherry reporter). Vaccinia virus mCherry reporter infection, fluorescence. 310,000 compounds, 0.63% hits. AID 720579. Potency, µM (titrated, usually from 36.5 µM), for inactives: at the highest dose activity change, negative = inhibition, usual class: inhibitors; calls by dose curve; tested in A549 cells; also: nearly all actives have a fitted effect of over 35% in size
VACV Venus inh – inhibitors of vaccinia virus (Venus reporter); Potency, µM (doses to about 36.5 µM), for the others: at the highest dose activity change, negative = inhibition, most hits filed as inhibitors; Vaccinia virus Venus reporter expression, fluorescence; 330,000 compounds, 0.46% hits; calls by dose curve; tested in A549 cells; also: nearly all actives have a fitted effect of over 30% in size
Pf growth 48h – P. falciparum growth inhibition at 48 hours (one generation); Potency, µM (highest dose often 28.7 µM), without a hit: top-dose activity change, negative = inhibition, hits mostly inhibitors; 310,000 compounds, 5.9% hits; P. falciparum luciferase growth in erythrocytes, 48 h
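First compound was added to culture medium, then infected red cells at 0.1% parasitemia and 2% hematocrit (final). After incubation at 37 C under 5% CO2, luciferase detection reagent was dispensed and light output recorded.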
* hit, by the source's call; [ ] = remark or other dose. Unless noted, calls follow the shape of the dose curve; as a rule, active = well fitted curve in the direction sought with a large enough effect; inconclusive = small, poorly fitted or top-dose-only effect, or another doubt; inactive = no such curve, though single readings can be large; an effect the other way counts as inactive or inconclusive. Unless noted, % is scaled to controls: 0 for no effect and ±100 for the full control effect; potency is read from the fitted curve at half-maximal effect.

Results for COc1ccc(C)cc1S(=O)(=O)N(C)CC(=O)NC1CCCCC1 ?
AMA1 RON2 block: -3%; VACV Venus inh: -17%; Pf growth 48h: 5%

How did N[C@@H](CO)c1cn([C@@H](Cc2cc3ccccc3[nH]2)C(=O)N2CCNCC2)nn1 do in these assays?
Pf growth 96h: 64%; AMA1 RON2 block: 37%; Vaccinia mCherry: inactive; VACV Venus inh: -23%; Pf growth 48h: 53%

How did CCOC(=O)c1ccc(N2C(=O)CC(N(C)CCc3ccc(OC)c(OC)c3)C2=O)cc1 (stereo unspecified) do in these assays?
AMA1 RON2 block: 4%; VACV Venus inh: -6%; Pf growth 48h: inconclusive

How did Cc1ccc(N(C(C)C(=O)N2CCC(C)CC2)S(C)(=O)=O)cc1C (stereo unspecified) do in these assays?
Pf growth 96h: inconclusive; AMA1 RON2 block: 0%; Vaccinia mCherry: -4%; VACV Venus inh: -10%; Pf growth 48h: 9%

What do the screens show for `COc1cccc(-n2c(-c3ccc(Cl)cc3)cc3c2CC(C)(C)CC3=O)c1`?
Vaccinia mCherry: -6%; VACV Venus inh: -11%

What do the screens show for `CC(C)Oc1ccc(S(=O)(=O)N2CCOCC2)cc1NC(=O)Cc1cccs1`?
Pf growth 96h: inconclusive; AMA1 RON2 block: 1%; Vaccinia mCherry: inconclusive; VACV Venus inh: -13%; Pf growth 48h: 13µM*

What do the screens show for `Nc1ccc(N2CCN(c3ccc(F)cc3)CC2)cc1`?
Pf growth 96h: inconclusive; AMA1 RON2 block: inconclusive; Vaccinia mCherry: inconclusive; VACV Venus inh: -2%; Pf growth 48h: inconclusive

Results for CCOC(=O)c1c(C)oc2c1C(=O)c1ccccc1C2=O ?
Pf growth 96h: -3%; AMA1 RON2 block: -11%; Pf growth 48h: 0.74µM*

Results for CCCn1c(=NC(=O)CS(=O)(=O)c2ccccc2)sc2cc(S(C)(=O)=O)ccc21 ?
Pf growth 96h: inconclusive; AMA1 RON2 block: 6%; Vaccinia mCherry: -15%; VACV Venus inh: -12%; Pf growth 48h: inconclusive

How did Cc1ccc2cc(CN(C(=O)c3ccco3)c3ccccc3)c(=O)[nH]c2c1 do in these assays?
Pf growth 96h: inconclusive; AMA1 RON2 block: -11%; VACV Venus inh: -22%; Pf growth 48h: -10%

How did O=C(O)c1ccc(NC(=O)c2ccc(COc3ccccc3)o2)cc1 do in these assays?
Pf growth 96h: 52%; AMA1 RON2 block: -6%; Pf growth 48h: 13%

How did COc1ccccc1-c1cc(C(=O)Nc2cc(C)n(Cc3ccc(Cl)cc3)n2)no1 do in these assays?
Pf growth 96h: 16%; AMA1 RON2 block: -1%; Pf growth 48h: 5.9µM*

What do the screens show for `CC(C)Cn1cc(NC(=O)N2CCN(c3cccc(Cl)c3)CC2)c2ccccc2c1=O`?
Vaccinia mCherry: -8%; VACV Venus inh: -4%

What do the screens show for `COc1cc(C2CC(=O)N(CC(=O)Nc3ccccc3F)c3ccccc3S2)cc(OC)c1OC` (stereo unspecified)?
Vaccinia mCherry: -12%; VACV Venus inh: -8%

Results for Cc1cc(I)ccc1Nc1nc(NCCN2CCOCC2)nc(N2CCOCC2)n1 ?
Vaccinia mCherry: -7%; VACV Venus inh: -17%

How did CCc1ccc2oc(=O)cc(CN3CCC(C)CC3)c2c1 do in these assays?
Pf growth 96h: 2.9µM*; AMA1 RON2 block: -10%; Pf growth 48h: 1.3µM*

What do the screens show for `CSCC[C@H](NC(=O)c1cc([N+](=O)[O-])ccc1Cl)c1nc2ccccc2[nH]1`?
Pf growth 96h: 15µM*; AMA1 RON2 block: 3%; Pf growth 48h: 12µM*

How did COc1ccc(S(=O)(=O)N2CCCC(C(=O)NCc3ccc(F)cc3)C2)cc1 (stereo unspecified) do in these assays?
Pf growth 96h: 2%; AMA1 RON2 block: 0%; Vaccinia mCherry: -23%; VACV Venus inh: -22%; Pf growth 48h: 1%

What do the screens show for `CCNc1nc(Oc2ccc(C(=O)OCC)cc2)nc(SC)n1`?
Pf growth 96h: 6%; AMA1 RON2 block: 12%; Pf growth 48h: 12µM*

What do the screens show for `Cc1ccnc(NC(=O)C2CCCN(c3ncnc4c3nc3n4CCCCC3)C2)c1` (stereo unspecified)?
Pf growth 96h: 10µM*; AMA1 RON2 block: 3%; Vaccinia mCherry: inactive; VACV Venus inh: -20%; Pf growth 48h: -3%

What do the screens show for `COc1ccccc1N1CCN(C(=O)c2c(-c3c(F)cccc3Cl)noc2C)CC1`?
Pf growth 96h: 12µM*; AMA1 RON2 block: 0%; Vaccinia mCherry: -10%; VACV Venus inh: -22%; Pf growth 48h: inconclusive

Results for COc1cccc(CNC(=O)CCc2c(C)nc3c(c(C)nn3-c3ccc(C)c(C)c3)c2C)c1 ?
Vaccinia mCherry: -16%; VACV Venus inh: -19%

What do the screens show for `CC(CCc1ccc(O)cc1)NCCC(c1ccccc1)c1ccccc1` (stereo unspecified)?
Pf growth 96h: inconclusive; AMA1 RON2 block: -13%; Vaccinia mCherry: inconclusive; VACV Venus inh: -17%; Pf growth 48h: inconclusive

Results for Cc1cnc(-n2ncc(C(=O)NCCN3CCOCC3)c2-c2cccs2)nc1-c1ccc(F)cc1 ?
Vaccinia mCherry: inactive; VACV Venus inh: 0%

Results for CCOC(=O)C1C(C(=O)NN)C1C(=O)Nc1ccccc1 (stereo unspecified) ?
Pf growth 96h: 8%; AMA1 RON2 block: 8%; Vaccinia mCherry: -14%; VACV Venus inh: -5%; Pf growth 48h: 13µM*

What do the screens show for `Cc1ccc2oc(-c3cccc(NC(=O)C4CCCO4)c3)nc2c1` (stereo unspecified)?
Pf growth 96h: 10µM*; AMA1 RON2 block: 20%; Vaccinia mCherry: -8%; VACV Venus inh: -16%; Pf growth 48h: 225%

What do the screens show for `c1cc2c(cc1NC1=NCCO1)CCCC2`?
AMA1 RON2 block: 3%; Vaccinia mCherry: inconclusive; VACV Venus inh: 4µM*

How did O=C(Nc1cc(S(=O)(=O)N2CCCCC2)ccc1Cl)C1=NN(c2ccccc2)C(=O)CC1 do in these assays?
Pf growth 96h: inconclusive; AMA1 RON2 block: 0%; Vaccinia mCherry: inactive; VACV Venus inh: -4%; Pf growth 48h: inconclusive

What do the screens show for `Cc1cnc(C(=O)N2CCc3c([nH]c4ccccc34)C2c2ccc(F)cc2)cn1` (stereo unspecified)?
Pf growth 96h: inconclusive; AMA1 RON2 block: -28%; Vaccinia mCherry: -13%; VACV Venus inh: -12%; Pf growth 48h: 5.2µM*

Results for CCOP(=O)(NC12CC3CC(CC(C3)C1)C2)NC12CC3CC(CC(C3)C1)C2 ?
Pf growth 96h: 2.9µM*; AMA1 RON2 block: 0%; Vaccinia mCherry: -4%; VACV Venus inh: 3%; Pf growth 48h: 3.7µM*

What do the screens show for `CCN(CC)C(=O)CC(c1ccc(N(C)C)cc1)c1c(OC)cc(OC)c2ccc(=O)oc12` (stereo unspecified)?
Pf growth 96h: 10µM*; AMA1 RON2 block: -12%; Vaccinia mCherry: inactive; VACV Venus inh: -10%; Pf growth 48h: 8.3µM*

Screening results as filed in PubChem BioAssay.
